Assay outcomes from PubChem.
Cruzain inh Det = blocks cruzain activity in presence of Triton detergent. P25779. purified cruzain, Z-FR-AMC fluorescence, 0.01% Triton. Potency, µM, usual class: inhibitors. hit rate 0.43% among 200,000; further: nearly all actives have a fitted effect of over 40% in size
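Compounds were screened in titration against cruzain (1.5 nM) with 0.01% Triton X-100 to counter colloidal aggregation. Activity was the AMC fluorescence increase over 60 s after adding 2 uM Z-FR-AMC at pH 5.5.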
Cruzain noTriton = blocks cruzain activity in detergent-free assay | hit rate 2.3% among 200,000 | AID 1476 | purified cruzain, Z-FR-AMC fluorescence, no detergent | Potency, µM, actives largely listed as inhibitors | P25779; further: nearly all actives have a fitted effect of over 40% in size
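Detergent-free condition (0.00005% Triton X-100) in acetate buffer pH 5.5 with DTT. 1.5 nM enzyme and compound were pre-mixed 15 min, then 2 uM Z-FR-AMC substrate added; reaction progress from fluorescence change between first and third reads (60 s).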
Giardia FBPA inh-1 = inhibitors of Giardia lamblia fructose-1,6-bisphosphate aldolase; A8B2U2; purified Giardia FBPA; Potency, µM (doses to about 59.6 µM), usual class: inhibitors; hit rate 0.71% among 290,000; further: nearly all actives have a fitted effect of over 55% in size
Target sequence (A8B2U2 whole entry, looked up): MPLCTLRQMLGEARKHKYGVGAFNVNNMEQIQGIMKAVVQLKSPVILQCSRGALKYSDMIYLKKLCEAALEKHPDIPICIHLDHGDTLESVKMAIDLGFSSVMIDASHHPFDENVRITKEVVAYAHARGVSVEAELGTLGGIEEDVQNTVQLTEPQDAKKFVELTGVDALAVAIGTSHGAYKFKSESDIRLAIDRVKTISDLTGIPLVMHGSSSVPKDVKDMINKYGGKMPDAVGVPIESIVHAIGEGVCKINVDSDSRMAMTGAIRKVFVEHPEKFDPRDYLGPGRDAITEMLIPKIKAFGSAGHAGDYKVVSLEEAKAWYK
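40 nM FBPA preincubated 10 min at RT with compound (up to 57.5 uM final), then substrate plus GAPDH/TPI/NAD/arsenate coupling and diaphorase/resazurin added. Fluorescence read after 20 min at RT, 525/598 nm.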
Giardia growth = inhibitors of Giardia lamblia growth. shares compounds with Giardia FBPA inh-1. Giardia lamblia trophozoite growth inhibition. Potency, µM (series often up to 57.5 µM), most hits filed as inhibitors. hit rate 5% among 1,500. AID 2785;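 further: trophozoites exposed to compound for 48 h at 37 °C; nearly all actives have a fitted effect of over 70% in size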
Mammalian tox = counter-screen for Giardia aldolase inhibitors: mammalian cell toxicity. shares compounds with Giardia FBPA inh-1. mammalian cell viability counter-screen, qHTS. Potency, µM (highest dose often 57.5 µM), most hits filed as inhibitors. hit rate 4% among 1,500;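 further: Chinese hamster ovary cells used as mammalian cytotoxicity surrogate; viability measured as cellular ATP by luminescence; compound exposure lasted 48 h before reading; nearly all actives have a fitted effect of over 60% in size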
Giardia FBPA inh-2 = confirmation of Giardia fructose-bisphosphate aldolase inhibitors. hit rate 5% among 1,500. purified Giardia aldolase enzyme activity, qHTS. shares compounds with Giardia FBPA inh-1. AID 2787. Potency, µM (highest dose often 57.5 µM), most hits filed as inhibitors; further: nearly all actives have a fitted effect of over 45% in size
Rabbit FBPA inh = rabbit FBP aldolase inhibition by Giardia aldolase hits. shares compounds with Giardia FBPA inh-1. Potency, µM (series often up to 57.5 µM), actives largely listed as inhibitors. Rabbit muscle FBPA enzyme inhibition, selectivity counter-screen. hit rate 4% among 1,500. AID 2794; further: nearly all actives have a fitted effect of over 60% in size
GAPDH coupling = GAPDH inhibition flagged for Giardia aldolase hits. shares compounds with Giardia FBPA inh-1. GAPDH coupling enzyme counterscreen, biochemical, qHTS. Potency, µM (top dose mostly 57.5 µM), hits mostly inhibitors. hit rate 6% among 1,500; further: nearly all actives have a fitted effect of over 55% in size
A number is an active result; – = inactive; ? = inconclusive; · = not tested or not shown; [ ] = dose if it differs, or a comment. The full list was thinned out, with hits kept by preference. The call rests on the fitted dose curve; in most records, active means well fitted curve in the direction sought with a large enough effect; inconclusive means small, poorly fitted or top-dose-only effect, or another doubt; inactive means no such curve, though single readings can be large; an effect the other way counts as inactive or inconclusive.

SMILES	Cruzain inh Det	Cruzain noTriton	Giardia FBPA inh-1	Giardia growth	Mammalian tox	Giardia FBPA inh-2	Rabbit FBPA inh	GAPDH coupling
CCc1cccc(C)c1NC(=S)N(CCCN1CCOCC1)Cc1cccnc1	·	·	15.8µM	–	–	–	–	–
O=C(Nc1ccc(F)cc1F)c1ccc(COc2c(F)c(F)cc(F)c2F)o1	–	–	–	·	·	·	·	·
COC(=O)CN(C#N)c1nc(C)cc(C)n1	–	–	–	·	·	·	·	·
C[C@H]1Cc2c(COc3ccccc3)nc3c(c2CO1)CN(C(=O)c1ccco1)CC3	·	·	–[12.9 µM]	·	·	·	·	·
Cc1c(Br)cc(C(=O)O)c(C)c1C	–	–	–	·	·	·	·	·
O=C(NNS(=O)(=O)c1ccccc1)c1cc2cc3ccccc3nc2s1	–	–	–	·	·	·	·	·
COc1ccc2c(c1)c1nnc(SCC(=O)NC3CC3)nc1n2C	·	·	–	·	·	·	·	·
Oc1ccc(Cl)cc1C=Nc1cnc2ccccc2c1	–	–	·	·	·	·	·	·
COc1ccc(-c2nc3cnc(OC)nc3n(CCc3ccccc3)c2=O)cc1	–	–	–	·	·	·	·	·
O=C(O)CC(Sc1n[nH]c(=S)s1)C(=O)O (stereo not drawn)	·	·	4.46µM	–	?	?	?	?
Cc1cc2c(cc1Cl)C(c1ccccc1C)CC(=O)O2 (stereo not drawn)	–	–	–	·	·	·	·	·
Cc1ccc(S(=O)(=O)/C=C\C#N)cc1	–	–	?	·	·	·	·	·
N#C/C(=C\c1ccc(-c2cccc([N+](=O)[O-])c2)o1)C(=O)N1CCOCC1	·	·	–	·	·	·	·	·
NC(=O)C/C=C\CC(N)=O	–	–	·	·	·	·	·	·
CCOC(=O)C1=C(C)NC(C)=C(C(=O)OC)[C@@H]1c1cccc([N+](=O)[O-])c1	–	–	–	·	·	·	·	·
COC/C=C/C1=CC2=CC(=O)C(C)(OC(=O)c3cnc4ccccc4n3)C(=O)C2=CN1CCN1CCOCC1 (stereo not drawn)	·	·	15.8µM	–	–	?	?	?
O=C(COC(=O)c1cccnc1Cl)Nc1ncc(Cl)cc1Cl	·	·	–	·	·	·	·	·
CCOC(=O)c1cnc(-n2nc(C)cc2C)[nH]c1=O	·	·	4.46µM	–	–	–	–	–
O=C(NC(=S)Nc1ccc(Cl)cn1)c1cc([N+](=O)[O-])ccc1N1CCOCC1	·	·	14.1µM	–	–	–	–	–
O=S(=O)(c1ccccc1)N1CN2CN(C1)CN(S(=O)(=O)c1ccccc1)C2	–	–	·	·	·	·	·	·
O=C(NC(=S)N1CCN(Cc2ccccc2)CC1)c1cccnc1	·	·	17.7µM	?	–	–	–	–
CCCCn1cnc2c(SC)ncnc21	–	–	·	·	·	·	·	·
O=C(CCSCc1ccc(Cl)cc1)N1CCN(c2ccccc2F)CC1	–	–	·	·	·	·	·	·
CCOC(=O)c1cc2c(=O)n3ccccc3nc2n(Cc2ccco2)c1=NC(=O)c1c(F)cccc1Cl	–	–	·	·	·	·	·	·
O=C(O)c1cccc(-n2c(-c3cnccn3)n[nH]c2=S)c1	·	·	19.9µM	–[10.4 µM]	–	–	–	–
SMILES	Cruzain inh Det	Cruzain noTriton	Giardia FBPA inh-1	Giardia growth	Mammalian tox	Giardia FBPA inh-2	Rabbit FBPA inh	GAPDH coupling
COc1ccc(C2C=C(c3ccc(F)cc3)Nc3nc(-c4ccc(Cl)cc4)nn32)cc1 (stereo not drawn)	–	–	·	·	·	·	·	·
Cc1ccc2nc(C)cc(N3CCOCC3)c2c1	–	–	–	·	·	·	·	·
CCOC(=O)c1c(C)n(-c2ccc(OC)cc2)c2ccc(OC(=O)COc3ccccc3)cc12	–	–	·	·	·	·	·	·
O=C(O)COc1ccccc1C(Nc1cccnc1)c1cc(Cl)c2cccnc2c1O (stereo not drawn)	·	·	17.7µM	–	–	–	–	–
Cc1c(C)n(Cc2ccc(F)cc2)c2ccc(C(=O)NCCCN3CCOCC3)cc12	·	·	–	·	·	·	·	·
Cc1ccsc1C1C(C#N)=C(N)OC2=C1C(=O)CCC2 (stereo not drawn)	·	·	17.7µM	–	–	–	–	?
CC1=C(C(=O)O)N2C(=O)[C@@H](NC(=O)C(N)C3=CCC=CC3)[C@H]2SC1 (stereo partly drawn)	–	–	–	·	·	·	·	·
O=C(NC(=S)N1CCN(C/C=C/c2ccccc2)CC1)c1ccc(Cl)nc1	·	·	7.92µM	–	?	–	–	–
COC(=O)c1ccccc1NC(=O)Cn1ncc2c(C)n(Cc3ccc(F)cc3)c(C)c2c1=O	–	–	·	·	·	·	·	·
CCOC(=O)C(CCc1ccccc1)NC(C)C(=O)N1Cc2cc(OC)c(OC)cc2CC1C(=O)O (stereo not drawn)	·	·	–	·	·	·	·	·
